The campaign covered roughly 52,000 compounds. About 1,700 (3.3%) were called active. What follows is part of a selection rich in actives, with near analogues and random picks from the rest. Unmarked numbers belong to inactive results. Rule as the data show it: active = survival mostly below about 52% (no sharp cut-off); inactive = mostly above about 56%.
What follows are compounds tested on Wild type (assay: S. aureus survival, RN4220 and DeltatarO strains – OD600, teichoic acid synthesis inhibitors, primary screen (AID 463173)). Conditions: S. aureus RN4220 wild type/DeltatarO growth, OD600, 18 h, stronger effect = lower value, screened at 18.75 µg/mL (by protocol).

Row | SMILES | survival
1 | CCCC(=O)Nc1ccc2c(C)cc(C)nc2n1 | 99%
2 | CCCC(=O)Nc1cc(-c2nnc3c4ccccc4c(C)nn23)ccc1C | 72%
3 | CCCc1nc2ccccc2n1CC(O)COc1ccccc1 (stereo not drawn) | 103%
4 | Cc1cccc(CNC(=O)Cc2csc3ccccc23)c1 | 116%
5 | O=C(CSc1nnc(-c2cccs2)o1)Nc1cccc(C(F)(F)F)c1 | 71%
6 | COc1ccccc1CNc1nc(-c2ccco2)nn1C(=O)c1cc(OC)c(OC)c(OC)c1 | 69%
7 | COCCCNC(=O)c1ccc2nc(CCc3ccccc3)oc2c1 | 88%
8 | O=C(Nc1nc2ccc(S(=O)(=O)N3CCCC3)cc2s1)c1cccc(F)c1 | 63%
9 | COc1ccc(NC(=O)C(Cc2ccccc2)n2cccc2)c(OC)c1 (stereo not drawn) | 78%
10 | COCCCNC(=O)c1ccc(CSc2nc3cccnc3n2Cc2ccc(OC)cc2)cc1 | 94%
11 | COC(=O)c1ccccc1NC(=O)c1ccc(-c2nc(COc3ccccc3)c(C)o2)cc1 | 135%
12 | CCc1ccc(NC(=O)N(Cc2c[nH]c3ccccc23)C2CCCCC2)cc1 | 93%
13 | N/C(=N\OC(=O)c1ccccc1)c1cccnc1 | 109%
14 | O=C(CN1C(=O)CCn2nc(-c3ccccc3)cc21)NCc1ccccc1 | 124%
15 | Cc1cccc(Cn2c(COc3ccc(Cl)cc3)nc3ccccc32)c1 | 61%
16 | COc1cc(OC)cc(C(=O)Nc2cccc(-c3cn4ccsc4n3)c2)c1 | 1% (active)
17 | CCc1ccccc1NC(=O)Cn1nc2c3cc(F)ccc3n(Cc3cccc(C)c3)cc-2c1=O | 71%
18 | Cc1ccc(NC(=O)c2ccc(CN3CC(=O)N4CCCCC4C3=O)cc2)cc1 (stereo not drawn) | -6% (active)
19 | O=c1cccc2n1CC1CC(C2)N(c2nc(N3CCCCC3)nc(N3CCCCC3)n2)C1 (stereo not drawn) | 104%
20 | Oc1ccccc1-c1nc(/C=C/c2ccccc2)nn1-c1ccccc1 | 2% (active)

Row | SMILES | survival
21 | CCOc1ccc2nc(NCCCNC(=O)C3CCCO3)c(C#N)cc2c1 (stereo not drawn) | 105%
22 | COc1ccc(OCC(=O)OCc2cc(=O)n3cc(C)sc3n2)cc1 | 1% (active)
23 | Cc1ccc(CNC(=O)CCc2c(C)c3ccc(O)c(C)c3oc2=O)cc1 | 87%
24 | COc1ccc(N2CCN(c3oc(/C=C/c4ccccc4OC)nc3C#N)CC2)cc1 | 86%
25 | Cc1ccc(Cl)cc1N1CCN(C(=O)c2cc3ccc4cccnc4c3[nH]2)CC1 | 129%
26 | COc1ccc(N2CC(NC(=O)c3ccco3)CC2=O)cc1OC (stereo not drawn) | 68%
27 | CC1CCN(C(=O)Cn2c(=O)n(CC3CCC(C(=O)NC(C)C)CC3)c(=O)c3sccc32)CC1 (stereo not drawn) | 78%
28 | Cc1ccc(C(=O)COC(=O)c2cc(-c3ccc(Cl)cc3)nc3ccccc23)cc1 | 117%
29 | CCc1nn2c(=O)cc(COC(=O)C(CC)c3ccccc3)nc2s1 (stereo not drawn) | 73%
30 | CC(CNC(=O)c1cc2cc(S(=O)(=O)N3CCCCC3)ccc2n1C)c1ccccc1 (stereo not drawn) | 55%
31 | O=C(CSc1ccc2ccccc2n1)Nc1nsc(-c2ccc(Cl)cc2)n1 | 68%
32 | CC1CCCCN1c1nc(-c2ccc(C(C)(C)C)cc2)nc2ccccc12 (stereo not drawn) | 1% (active)
33 | Cc1cccc(C)c1Nc1c(-c2ccccc2F)nc2cccc(C)n12 | 7% (active)
34 | COc1ccc(Br)cc1C(=O)Nc1cccc2ccc(C)nc12 | 63%
35 | COc1ccc(/C=C/C(=O)Nc2ccc(Cl)c(Cl)c2)cc1OC | 5% (active)
36 | Cc1nn(CCC(=O)NCc2ccc(Cl)cc2)c(=O)c2nn(-c3ccccc3)c(C)c12 | -3% (active)
37 | Cc1ccc(-c2cc(C(F)(F)F)n3nc(C(=O)Nc4sc5c(c4C#N)CCC(C)C5)cc3n2)cc1 (stereo not drawn) | 70%
38 | O=C(NCCc1ccccc1)c1cnn(-c2ccc(F)cc2)c1-n1cccc1 | 49%
39 | CC(Sc1nc(=O)cc(N)n1CCc1ccccc1)C(=O)Nc1ccccc1C#N (stereo not drawn) | 75%
40 | O=C(CSc1nc2c(c(=O)[nH]1)CCC2)Nc1cc(C(F)(F)F)ccc1Cl | 85%

Row | SMILES | survival
41 | Fc1ccc(-c2cn3cc(Cc4ccccc4Cl)sc3n2)cc1 | 53%
42 | CCCCn1c(SCC(=O)N2CCCCCC2)nnc1-c1ccoc1C | 98%
43 | Cc1ccc(Cl)cc1NC(=O)c1ccc(NC(=O)N2CCSc3ncccc32)cc1 | 71%
44 | COC(=O)c1cccc2c1NC(c1cccnc1)C1CC=CC21 (stereo not drawn) | 111%
45 | Clc1ccccc1Nc1ncnc2c1nc1n2CCCCC1 | 0% (active)
46 | Cc1ccc(NC(=O)CN2CCCN(Cc3cc(C)ccc3C)S2(=O)=O)c(Cl)c1 | 55%
47 | Cc1cccc(S(=O)(=O)c2cn(Cc3ccccc3)c3cc(N4CCCCC4C)c(F)cc3c2=O)c1 (stereo not drawn) | 71%
48 | CCOc1c(Cl)cc(CNc2ccc3[nH]c(=O)[nH]c3c2)cc1OC | 88%
49 | Cc1cc(C)c(C#N)c(NC2CCCCC2)n1 | 92%
50 | O=C(NCc1ccccc1)c1ccc2nc(CCc3ccccc3)oc2c1 | -3% (active)
51 | Cc1ccc2c(c1)c1c(c(=O)n(-c3ccccc3C)c(=O)n1CC(=O)NCC1CCCO1)n2C (stereo not drawn) | 66%
52 | CSc1ccc(/C=C(\C#N)C(=O)NC2CCCCC2)cc1 | 95%
53 | CC(=O)c1ccc(NS(=O)(=O)c2ccc3[nH]c4c(c3c2)CCCC4)cc1 | 84%
54 | COc1cc2cc(CN(Cc3ccc4c(c3)OCO4)C(=O)NCc3ccccc3)c(=O)[nH]c2cc1OC | 117%
55 | CCCNC(=O)CSc1nc(-c2ccccc2)cc(C(F)(F)F)n1 | 112%
56 | COc1ccc(OC)c(NC(=O)N2c3ccccc3Sc3ccccc32)c1 | 19%
57 | CCOc1ccc(-c2nnc(SCC(=O)Nc3cccc(OC)c3)nc2-c2ccc(OCC)cc2)cc1 | -3% (active)
58 | CCC(CC)C(=O)N1c2ccccc2C(C)(c2ccccc2)CC1(C)C (stereo not drawn) | -2% (active)

Source: PubChem BioAssay AID463173 (ICCB-Longwood Screening Facility, Harvard Medical School, 2010)
